High-throughput results from PubChem.
Only some compounds are listed: those with a hit (about 7.8% of all), similar ones and a draw of the others.
HCMV inh = qHTS Assay for inhibitors of the human cytomegalovirus (HCMV) | activity change, negative = inhibition, % at 57.5 µM | HFF cells, HCMV-luciferase reporter, 72 h; stronger effect = lower value | hit rate 4.5% among 410,000; in the data active = activity change below about -60%; inconclusive = no clear call, values can overlap the other calls; inactive = above about -39%
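Luciferase read-out from HCMV-luciferase-infected HFFs (MOI 1 PFU/cell) 72 h post infection at 37C; compounds added after 16 h cell attachment; activity normalized between buffer-only basal and Salinomycin (10uM) inhibitor controls.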
LASV entry inh = qHTS for Inhibitors of binding or entry into cells for Lassa Virus; Potency, µM (titrated, usually from 37.9 µM), usual class: inhibitors; hit rate 1.2% among 300,000; AID 540256, 2011; Lassa virus pseudotype entry inhibition, cell reporter; calls by dose curve; tested in HEK293 cells; also: nearly all actives have a fitted effect of over 50% in size
Vaccinia Venus = qHTS for Stage-Specific Inhibitors of Vaccinia Orthopoxvirus: Venus Reporter Primary qHTS; Vaccinia virus Venus reporter expression, fluorescence; Potency, µM (series often up to 36.5 µM), most hits filed as inhibitors; hit rate 0.46% among 330,000; AID 720580, 2013; calls by dose curve; tested in A549 cells; also: nearly all actives have a fitted effect of over 30% in size
MARV entry inh = qHTS for inhibitors of binding or entry into cells for Marburg Virus. Marburg virus pseudotyped entry inhibition, cell reporter. AID 540276, 2011. Potency, µM (titrated, usually from 37.8 µM), hits mostly inhibitors. hit rate 1.8% among 300,000; calls by dose curve; tested in HEK293 cells
VACV mCherry inh = qHTS for Stage-Specific Inhibitors of Vaccinia Orthopoxvirus: mCherry Reporter Primary qHTS; Potency, µM (titrated, usually from 36.5 µM), most hits filed as inhibitors; hit rate 0.63% among 310,000; Vaccinia virus mCherry reporter infection, fluorescence; calls by dose curve; tested in A549 cells; also: nearly all actives have a fitted effect of over 35% in size
HCV inh = qHTS Assay for Inhibitors of Hepatitis C Virus (HCV); hit rate 3.4% among 340,000; Huh7.5.1 HCVcc-Cre infection, luciferase reporter, 44 h; Potency, µM (series often up to 41.8 µM), actives largely listed as inhibitors; active = well fitted inhibition curve with a large enough effect; inconclusive = small, poorly fitted or top-dose-only effect, or another doubt; inactive = no such curve, though single readings can be large or run the other way
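Seed cells (1,000/well) for 4 h; treat with compound and infect with HCVcc-Cre, moi about 0.5. Incubate 44 h, then detect luciferase activity.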
Numbers stand for hits; . = inactive; ? = inconclusive; / = no result shown.

SMILES	HCMV inh	LASV entry inh	Vaccinia Venus	MARV entry inh	VACV mCherry inh	HCV inh
OC1(c2ccccc2)CCN(Cc2ccccc2)C2CCCCC21 (stereo not drawn)	.	?	?	8.9µM	.	.
CC(=O)Nc1ccc(Cl)cc1C(=O)c1ccc[nH]1	.	/	.	/	.	/
CCOc1ccccc1NC(=O)C1CCN(S(=O)(=O)c2c(C)noc2/C=C/c2ccco2)CC1	.	?	.	.	.	/
CCC(C(=O)NC1CCCCC1)N(Cc1cccs1)C(=O)CCC(=O)Nc1cc(C)on1 (stereo not drawn)	.	?	.	?	.	11µM
O=C(NC(=S)Nc1ccc(CN2CCOCC2)cc1)c1ccc2c(c1)OCCO2	.	.	?	10µM	?	35µM
CCC(C)Oc1ccc(C(=O)Nc2ccc(CN3CCOCC3)cc2)cc1 (stereo not drawn)	-79.6	/	/	/	/	25.1µM
N=c1c2c(ncn1CCCO)Oc1c(ccc3ccccc13)C2c1ccccc1 (stereo not drawn)	.	/	/	/	/	11µM
Cc1ccc2nc(C)cc(N/N=C/c3cccc(O)c3)c2c1	.	?	?	?	.	.
CCOC(=O)n1c(=O)n(C)c2ccc(Cl)cc21	.	.	.	.	.	3.2µM
Cc1cc(Cl)ccc1NC(=O)CN1C(=O)COc2ccc(S(=O)(=O)N3CCC(C)CC3)cc21	.	.	.	/	.	/
Nn1c(Nc2ccccc2)nc2sc3c(c2c1=O)CCC3	.	?	.	?	.	12.6µM
CCC(=O)c1cc(F)c(N2CCN(S(=O)(=O)c3ccc(C)cc3)CC2)cc1C	.	.	.	?	.	13µM
COc1ccc2c(c1)-c1nc(-n3ncc(C(=O)N(C)CCO)c3C3CC3)ncc1CC2	/	/	.	/	.	/
Clc1ccc2nnnc(-c3ccccc3)c2c1	-102	10µM	13µM	6.5µM	13µM	4.5µM
COc1ccc(S(=O)(=O)N2CCCCCC2)cc1C(=O)N(C)Cc1ccc(C(C)(C)C)cc1	.	?	.	?	?	14µM
COc1ccccc1C(CNc1ccc(S(=O)(=O)N2CCCC2)cc1[N+](=O)[O-])N(C)C (stereo not drawn)	?	.	10µM	?	8.9µM	.
CCC12C(=O)C(CC)(C(c3ccccc3)=C1c1ccccc1)[C@@H]1C(=O)N(c3ccccc3)C(=O)C12 (stereo partly drawn)	-61	.	.	?	.	14µM
O=C(N/N=C/c1ccc([N+](=O)[O-])o1)C(O)c1ccccc1 (stereo not drawn)	-60	/	/	/	/	?
Cc1ccc(N(CC(=O)Nc2ccc(C)c(F)c2)S(=O)(=O)c2c(C)n[nH]c2C)cc1	.	.	.	.	.	/
CN(C)/C=C/C(=O)c1ccc(N2CCN(c3ncc(C(F)(F)F)cc3Cl)CC2)cc1	-108	?	.	?	/	?
COc1ccc(C(=O)Nc2cccc(S(=O)(=O)N(C)C)c2)cc1S(=O)(=O)N1CCOCC1	.	/	.	/	.	?
O=C(NCCc1ccccc1)c1ccc(NC(=O)C2CCC2)cc1	.	?	.	/	.	0.63µM
Cc1occc1C(=O)N/N=C/C=C\c1ccccc1[N+](=O)[O-]	-75	.	.	.	.	?
O=S(=O)(c1ccccc1)N1N=C(c2ccc(Cl)cc2)CC1c1ccco1 (stereo not drawn)	.	?	.	10µM	.	?
COc1ccc(-n2c(CCNC(=O)c3ccccc3C(F)(F)F)nnc2SC)cc1	/	/	.	/	.	/
SMILES	HCMV inh	LASV entry inh	Vaccinia Venus	MARV entry inh	VACV mCherry inh	HCV inh
CCOc1ccc(NC(=O)CN(c2ccc(Cl)cc2C)S(=O)(=O)c2ccccc2)cc1	-69.4	?	?	?	?	/
CCN(CC)NC(=O)Nc1ccccc1	.	.	.	.	.	.
N#Cc1cc2c(nc1SCC(=O)Nc1ccc(OC(F)(F)F)cc1)C1CCN2CC1	-72	.	.	/	.	/
CCOc1cccc2cc(-c3nc4sc5c(c4c(=O)[nH]3)CCC(C)C5)c(=O)oc12 (stereo not drawn)	.	.	.	/	.	/
Nc1ncnc2c1ncn2[C@H]1O[C@@H](CSCC[C@@H](N)C(=O)O)[C@H](O)[C@@H]1O	/	/	.	/	.	/
COc1cc2c(c(OC)c1)C(c1cc(OC)c(OC)c(OC)c1)CC(=O)N2 (stereo not drawn)	.	.	.	?	.	/
O=C(c1ccccc1-n1cccn1)N1CCOc2c(cc(-c3ncc(C(F)(F)F)cc3Cl)cc2OCC2CCCO2)C1 (stereo not drawn)	/	/	.	/	.	/
Cc1cccc(N2CCN(C(=S)c3ccc([N+](=O)[O-])cc3)CC2)c1	-63	.	.	.	.	.
